“And” between values parts separate entries of the source, which are not always exact repeats. Equal values may be shown once. Records with an inconclusive call do not appear. The source made the active and inactive calls. Unless noted, calls come from the whole dose curve; as a rule, active = well fitted curve in the direction sought with a large enough effect; inconclusive = small, poorly fitted or top-dose-only effect, or another doubt; inactive = no such curve, though single readings can be large; an effect the other way counts as inactive or inconclusive.
Experiments:
[1] = Cell Viability - BJ (AID 421; calls by dose curve;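 note: potency is the fitted concentration of half-maximal effect; cells exposed to compound for 40 hours at 37 °C before readout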); settings: BJ fibroblast viability, qHTS
Summary of the method: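 Cytotoxicity in human BJ foreskin fibroblasts is scored as loss of cellular ATP after a 40-hour exposure, measured by luciferase luminescence. Controls are DMSO and 100 uM tamoxifen.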

[2] = Cell Viability - MRC5 (AID 434; calls by dose curve;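 note: potency is the fitted concentration of half-maximal effect; cells exposed to compound for 40 hours at 37 °C; potency reflects cytotoxicity seen as loss of intracellular ATP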); settings: MRC5 lung fibroblast viability, qHTS
Summary of the method: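 AC50 values come from Hill-equation fits of intracellular ATP loss, measured by CellTiter-Glo luminescence. Normal lung fibroblasts (MRC5) had 40 hr compound treatment at 37 C, normalized between DMSO and 100 uM tamoxifen.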

[3] = Cell Viability - SK-N-SH (AID 435; calls by dose curve;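 note: potency is the fitted concentration of half-maximal effect; compound exposure lasted 40 h at 37 °C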); settings: SK-N-SH neuroblastoma cell viability qHTS
Summary of the method: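 Luminescent ATP signal served as the viability read-out after 40 hours of compound treatment of human neuroblastoma SK-N-SH cells. Concentration-response data, scaled between DMSO and 100 uM tamoxifen, gave AC50 values by standard Hill modeling.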

[4] = Cell Viability - NIH 3T3 (AID 541); settings: NIH 3T3 cell viability, qHTS; activity change, negative = cytotoxicity: at 92.2 µM (top of the series); note: nearly all actives have a fitted effect of over 25% in size; note: potency is the fitted concentration of half-maximal effect;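 for activity change, negative = cytotoxicity: plate controls were DMSO alone for no effect and tamoxifen positive control for full effect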
Summary of the method: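 Intracellular ATP (CellTiter-Glo luminescence, 20 min at room temperature) measured after 40 hr compound exposure at 37 °C of 1000 NIH 3T3 mouse fibroblasts/well in complete medium; AC50 derived by Hill-equation modelling of qHTS concentration-response curves.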

[5] = Cell Viability - Mesenchymal (AID 546); settings: mesenchymal cells viability, qHTS; activity change, negative = cytotoxicity: at 91.7 µM (top of the series);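 note: cells exposed to compound for 40 hours before reading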; note: potency is the fitted concentration of half-maximal effect
Summary of the method: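 CellTiter-Glo luminescence (intracellular ATP, 20 min room temperature) after 40 hr compound exposure at 37 °C of 1000 glomerulus-derived human kidney mesenchymal cells/well; AC50 values obtained by fitting qHTS concentration-response data to the Hill equation.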

[6] = Cellular Toxicity (caspase-3) BJ (AID 658); settings: BJ fibroblasts, luminescence, normalized: DMSO 0%, staurosporine 100%; series mostly up to 91.7 µM
Summary of the method: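 Caspase-Glo 3/7 luminescence, read 1 hr after reagent at room temperature, in normal BJ fibroblasts exposed 16 hours at 37 °C. AC50 values from Hill-equation concentration-response, scaled between DMSO basal and 10 uM staurosporine as 100%.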

[7] = Cellular Toxicity (caspase-3) MRC-5 (AID 659); settings: MRC-5 cells, luminescence, normalized: DMSO 0%, 10 µM staurosporine 100%; series mostly up to 91.7 µM
Summary of the method: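 Luminescent Caspase-Glo 3/7 read-out (1 h, room temperature) after a 16 h, 37 °C compound exposure of MRC-5 lung fibroblasts at 1500 cells/well. Concentration-response AC50 from Hill equation; 0% DMSO, 100% 10 uM staurosporine.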

[8] = Cellular Toxicity (caspase-3) Mesangial (AID 660); settings: mesangial cells, normalized: DMSO 0%, 100 µM tamoxifen 100%; series mostly up to 91.7 µM;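 note: combined caspase 3 and 7 activity read by Caspase-Glo luminescence; cells exposed to compound for 16 h before the caspase read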
Summary of the method: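 Caspase 3/7 activation measured by Caspase-Glo 3/7 luminescence (20 min, room temperature) following 16 h exposure of mesangial cells (1000/well); AC50 from Hill-equation fit, normalized to DMSO and 100 uM tamoxifen.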

[9] = Cellular Toxicity (caspase-3) Hek293 (AID 664); settings: HEK293 caspase-3 activation, DMSO = 0%, 100 µM tamoxifen = 100%; series mostly up to 92.2 µM;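 note: cells exposed to compound for 16 h at 37 °C before readout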
Summary of the method: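 Concentration-response qHTS: caspase 3/7 activation measured by luminescent aminoluciferin substrate cleavage after 16 h compound exposure of Hek 293 cells. AC50 from Hill equation, with DMSO as basal and 100 uM tamoxifen as 100%.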

[10] = Cellular Toxicity (caspase-3) Renal Proximal Tubule (AID 667); settings: renal proximal tubule cells, primary cells freshly taken from rat, solvent-only wells 0%, staurosporine 100%; series mostly up to 91.7 µM;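 note: cells exposed to compound for 16 hours at 37 °C before detection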
Summary of the method: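 AC50 derived by standard Hill fit of concentration-response data, normalized between DMSO basal and 10 uM staurosporine as 100% stimulation. Cells: primary rat kidney proximal tubule, 16 h treatment at 37 °C.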

[11] = MultiTox-Fluor Cytotoxicity Assay - LYMP1-003 - Live Cells (AID 962); settings: LYMP1-003 lymphoblastoid cells, MultiTox-Fluor live-cell protease fluorescence; series mostly up to 92.2 µM;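 note: 0% = DMSO only and full loss = 92 µM tetraoctylammonium bromide; cytotoxic hits lower the live-cell protease signal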
Summary of the method: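 Live-cell protease activity (GF-AFC substrate, 405/510 nm, 60 min at room temperature) after 16 h, 37 C compound exposure of human lymphoblastoid LYMP1-003 cells; concentration-response fitted to the Hill equation for AC50.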

[12] = qHTS Assay for Identification of Small Molecule Inducers of Hypoxia Response (AID 2120; active = well fitted curve in the direction sought with a large enough effect in the signal ratio, with a control signal flat, not every such curve was filed as active; the % refers to the signal ratio; note: 0% is about no effect); settings: hypoxia response reporter cells, beta-lactamase ratio readout; series mostly up to 104 µM
Summary of the method: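 Reporter induction read as the CCF4 blue/green (460nm/530nm) emission ratio after 2.5 h dye loading at room temperature. ME-180 HRE-beta-lactamase cells received titrated compounds for 17 h at 37 degrees Celsius; AC50 values derived.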

[13] = qHTS assay for small molecule antagonists of retinoid X receptor alpha signaling (AID 588546; active = well fitted inhibition curve with a large enough effect in the signal ratio, with a control signal flat, not every such curve was filed as active; the % refers to the signal ratio;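 note: cells stimulated with 9-cis-retinoic acid as agonist; % is set by controls: 0 for no effect and ±100 for the full control effect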); settings: HEK293T RXRa-UAS-bla, beta-lactamase ratio, antagonist mode; measured here: W530 green channel, cytotoxicity proxy
Summary of the method: (§1)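 Beta-lactamase reporter inhibition, read as CCF4 fluorescence ratio (ex 405, em 460/530 nm) after 2 h at RT. HEK293T UAS-bla cells, 2500/well, were stimulated with 9-cis-RA at 500 or 100 nM final alongside test compound for 18 h at 37 C.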

[14] = molecular target: Retinoic acid receptor RXR-alpha (Homo sapiens) (UniProt P19793); assay: as above; settings: HEK293T RXRa-UAS-bla, beta-lactamase ratio, antagonist mode
Summary of the method: as §1

[15] = qHTS assay for environmental chemicals that activate the Aryl hydrocarbon Receptor (AhR) signaling pathway (AID 651777); settings: 1A2-DRE human hepatoma cells, luciferase, 24 h; activation: stronger effect = higher value; note: % of control where 0% means no effect; nearly all actives have a fitted effect of over 15% in size
Summary of the method: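 Human hepatoma 1A2-DRE cells, stably carrying a dioxin response element and CYP1A2 promoter driving luciferase, were exposed to compounds for 24 hr at 37 C and 5% CO2. Luciferase signal was then read after 30 min One-Glo at room temperature.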

[16] = molecular target: Peroxisome proliferator-activated receptor alpha (Homo sapiens) (UniProt Q07869); assay: qHTS assay for small molecule agonists of the peroxisome proliferator-activated receptor alpha (PPARalpha) signaling pathway (AID 651778); settings: PathHunter PPARalpha complementation, chemiluminescence, 6 h; max response: stronger effect = higher value; note: % of control where 0% means no effect
Summary of the method: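 Chemiluminescence from complemented enzyme reported PPARalpha activation in cells after 6 hr of compound treatment at 37 C. The detection reagent was incubated for 60 min at room temperature, and compounds were scored as agonists.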

[17] = qHTS assay for small molecule agonists of the antioxidant response element (ARE) signaling pathway measured by Nrf2-dependant transcriptional activity (AID 720636; active = well fitted curve in the direction sought with a large enough effect in the repeat runs; an effect the other way counts as inactive or inconclusive; note: % of control where 0% means no effect); settings: ARE-luc HepG2, Nrf2 luciferase reporter, 16 h; series mostly up to 92.4 µM
Summary of the method: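 ARE-luc HepG2 cells carrying an Nrf2-responsive luciferase reporter were plated in medium with 1% dialyzed FBS, left 6 hr at 37 C to attach, then exposed to compound for 16 hr. Luciferase luminescence was read after ONE-Glo addition.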

[18] = qHTS assay for small molecule agonists of the antioxidant response element (ARE) signaling pathway measured by Nrf2-dependant transcriptional activity - cell viability counter screen (AID 720653; active = well fitted curve in the direction sought with a large enough effect in the repeat runs; an effect the other way counts as inactive or inconclusive; note: % is set by controls: 0 for no effect and ±100 for the full control effect); settings: ARE-bla HepG2 viability, CellTiter-Glo ATP luminescence, 16 h; max response: stronger effect = lower value
Summary of the method: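 Cytotoxicity counter screen: intracellular ATP quantified by CellTiter-Glo luminescence in the same ARE-bla HepG2 plates, after 16 h compound exposure and a 2 h beta-lactamase substrate step.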

[19] = qHTS assay for cell viability of HEK293 cells (AID 743288); settings: ATP luminescence (CellTiter-Glo), 18 h; max response: stronger effect = lower value; note: nearly all actives have a fitted effect of over 50% in size; note: potency is the fitted concentration of half-maximal effect; for max response: % is set by controls: 0 for no effect and ±100 for the full control effect
Summary of the method: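 Viable-cell counts were inferred from luciferase-based ATP content in HEK293 cells seeded at 2,000/well, pre-incubated ≥5 h, then dosed with DMSO-solubilised compounds for 18 h at 37 C.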

[20] = molecular target: Thyroid hormone receptor beta (Homo sapiens) (UniProt P10828); assay: qHTS assay for small molecule agonists of thyroid hormone receptor beta signaling (AID 588545; calls by dose curve); settings: TR-UAS-bla GripTite HEK 293, beta-lactamase ratio, agonist mode, 18 h, percent of T3 response, DMSO as zero; series mostly up to 76.7 µM
Summary of the method: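 Agonist-mode beta-lactamase reporter assay, HEK 293 cells, 2% charcoal/dextran FBS; cells plated 4 hrs, compound 18 hrs at 37 C, CCF4 2 hrs RT. Normalized to 10 nM T3 (100%) and DMSO (0%); Hill fit gives EC50, efficacy.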

Retinoic acid receptor RXR-alpha (Homo sapiens), sequence (P19793 whole entry, looked up): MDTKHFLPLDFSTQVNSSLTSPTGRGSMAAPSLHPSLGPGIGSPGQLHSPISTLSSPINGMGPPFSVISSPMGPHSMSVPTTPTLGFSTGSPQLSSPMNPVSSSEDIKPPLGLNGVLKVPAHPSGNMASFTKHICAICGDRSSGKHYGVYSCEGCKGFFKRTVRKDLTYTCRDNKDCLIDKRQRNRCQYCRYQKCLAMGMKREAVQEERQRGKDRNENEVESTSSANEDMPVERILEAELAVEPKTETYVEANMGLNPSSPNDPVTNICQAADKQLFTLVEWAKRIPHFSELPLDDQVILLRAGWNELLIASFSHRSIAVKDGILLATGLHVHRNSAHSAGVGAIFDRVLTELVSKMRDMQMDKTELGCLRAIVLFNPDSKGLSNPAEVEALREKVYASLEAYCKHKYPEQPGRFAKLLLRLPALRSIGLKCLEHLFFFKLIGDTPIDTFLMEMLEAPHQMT
Thyroid hormone receptor beta (Homo sapiens), sequence (P10828 whole entry, looked up): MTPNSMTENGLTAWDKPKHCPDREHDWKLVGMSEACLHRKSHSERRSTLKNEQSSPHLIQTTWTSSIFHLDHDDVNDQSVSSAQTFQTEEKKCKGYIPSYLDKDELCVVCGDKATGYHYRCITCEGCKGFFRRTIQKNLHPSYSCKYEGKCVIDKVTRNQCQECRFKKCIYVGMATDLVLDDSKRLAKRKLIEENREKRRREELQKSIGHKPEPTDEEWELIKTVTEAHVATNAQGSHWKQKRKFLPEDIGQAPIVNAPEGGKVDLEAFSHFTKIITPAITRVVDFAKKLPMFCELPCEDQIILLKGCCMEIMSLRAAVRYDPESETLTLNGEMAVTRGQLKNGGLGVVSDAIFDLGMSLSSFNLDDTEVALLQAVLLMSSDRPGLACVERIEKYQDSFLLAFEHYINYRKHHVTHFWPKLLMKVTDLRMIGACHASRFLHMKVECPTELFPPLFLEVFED
Peroxisome proliferator-activated receptor alpha (Homo sapiens), sequence (Q07869 whole entry, looked up): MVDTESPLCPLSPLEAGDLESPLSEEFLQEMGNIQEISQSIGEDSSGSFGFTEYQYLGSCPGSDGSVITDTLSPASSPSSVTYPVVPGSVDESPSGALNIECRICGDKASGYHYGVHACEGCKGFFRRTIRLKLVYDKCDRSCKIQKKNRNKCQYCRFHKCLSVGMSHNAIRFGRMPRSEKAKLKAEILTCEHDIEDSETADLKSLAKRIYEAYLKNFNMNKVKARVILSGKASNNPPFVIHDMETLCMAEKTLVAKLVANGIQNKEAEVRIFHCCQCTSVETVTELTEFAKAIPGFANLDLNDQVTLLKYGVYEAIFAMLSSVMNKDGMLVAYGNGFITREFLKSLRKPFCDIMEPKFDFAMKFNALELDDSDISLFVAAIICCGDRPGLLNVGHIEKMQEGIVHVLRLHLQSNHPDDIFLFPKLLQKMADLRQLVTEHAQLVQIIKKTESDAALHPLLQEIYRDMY

OCCNCCO
inactive: Potency [1] > 92 µM | Potency [2] > 92 µM | Potency [3] > 92 µM | Potency [4] | activity change, negative = cytotoxicity [5] 11.5% | outcome [6] | outcome [7] | outcome [8] | outcome [9] | outcome [10] | Potency [11] | outcome [12] | max response [14] -2.15% and -2.6% | activation [15] 1.33% and -0.956% | max response [16] 0.687% and 0.279% | Potency [17] | max response [18] 2.63% and -10.1% | max response [19] 2.85% and -11.3%
-14.5% and -2.92%: max response [13]

CCCN(CCC)C(=O)SCC
inactive: Potency [1] > 92 µM | Potency [2] > 92 µM | Potency [3] > 92 µM | Potency [4] | activity change, negative = cytotoxicity [5] 5.65% | outcome [6] | outcome [7] | outcome [8] | outcome [9] | outcome [10] | Potency [11] | outcome [12] | outcome [20] | max response [14] 13.3% and -9.15% | activation [15] 0.446% and -0.849% | max response [16] -2.51% and -1.87% | Potency [17] | max response [18] -4.11% and 2.96% | max response [19] -7.69% and -8.5%
-11.5% and -6.21%: max response [13]

ClCCCl
inactive: Potency [1] > 92 µM | Potency [2] > 92 µM | Potency [3] > 92 µM | Potency [4] | activity change, negative = cytotoxicity [5] 8.24% | outcome [6] | outcome [7] | outcome [8] | outcome [9] | outcome [10] | Potency [11] | outcome [12] | outcome [20] | max response [14] -2.31% and -1.04% and -10.6% | activation [15] 0.113% and 1.25% and 1.3% | max response [16] 1.65% and -1.11% | Potency [17] | max response [18] 20.3% and 6% and -12.9% | max response [19] -0.0928% and -7.5% and -2.25%
-8.92% and -8.87% and -8.24%: max response [13]

Cc1ccccc1C
-1.73% and -2.63%: max response [13]
inactive: Potency [1] > 92 µM | Potency [2] > 92 µM | Potency [3] > 92 µM | Potency [4] | activity change, negative = cytotoxicity [5] -15.1% and 9.28% | outcome [6] | outcome [7] | outcome [8] | outcome [9] | outcome [10] | Potency [11] | outcome [12] | outcome [20] | max response [14] 24.2% and -2.36% | activation [15] 1.3% and -0.327% | max response [16] 1.03% and -0.383% | Potency [17] | max response [18] -17.8% and 4.54% | max response [19] -12.4% and -5.18%

O=C(Nc1ccccc1)c1ccccc1O
inactive: outcome [20] | max response [16] -0.0723%

O=NO
-4.23% and -6.24%: max response [13]
inactive: Potency [1] > 92 µM | Potency [2] > 92 µM | Potency [3] > 92 µM | Potency [4] | activity change, negative = cytotoxicity [5] -3.1% and 3.16% | outcome [6] | outcome [7] | outcome [8] | outcome [9] | outcome [10] | Potency [11] | outcome [12] | outcome [20] | max response [14] 16.8% and -9.55% | activation [15] -0.432% and -1.54% | max response [16] 0.744% and -3.6% | Potency [17] | max response [18] -5.36% and 6.29% | max response [19] 0.172% and -0.275%

CC1=CC(C)(C)Nc2ccccc21
inactive: Potency [1] > 92 µM | Potency [2] > 92 µM | Potency [3] > 92 µM | Potency [4] | activity change, negative = cytotoxicity [5] 16.2% and 9.84% | outcome [6] | outcome [7] | outcome [8] | outcome [9] | outcome [10] | Potency [11] | outcome [12] | outcome [20] | max response [14] 7.64% and -0.906% | activation [15] 1.47% and 1.06% | max response [16] 2.08% and -3.28% | Potency [17] | max response [18] 0.655% and 4.88% | max response [19] -4.28% and -1.89%
-11.3% and -9.31%: max response [13]

S=C1NC=NC2N=CNC12 (centres undefined)
active: Potency [1] 0.22 µM | Potency [3] 0.237 µM | Potency [4] 3.98 µM | Potency [5] 0.501 µM | Potency [19] 2.24 µM
4.27%: max response [13]
inactive: Potency [2] > 92 µM | outcome [6] | outcome [7] | outcome [8] | outcome [9] | outcome [10] | Potency [11] | outcome [12] | outcome [20] | max response [14] -10.4% | activation [15] -2.14% | max response [16] -7.07% | Potency [17]

O=[N+]([O-])c1cccc(Cl)c1Cl
3.16% and 3%: max response [13]
inactive: Potency [1] > 92 µM | Potency [2] > 92 µM | Potency [3] > 92 µM | Potency [4] | activity change, negative = cytotoxicity [5] 4.81% | outcome [6] | outcome [7] | outcome [8] | outcome [9] | outcome [10] | Potency [11] | outcome [12] | max response [14] 13.3% and -13.6% | activation [15] 0.0517% and -0.399% | max response [16] -3.44% and -1.57% | Potency [17] | max response [18] 3.32% and 9.85% | max response [19] -3.06% and -4.76%

Source: PubChem BioAssay (NCATS)
